# Test results reported in PubChem BioAssay (NCATS).
# Unmarked numbers belong to inactive results. Results filed as inconclusive are left out. The source made the active and inactive calls. Unless noted, calls come from the whole dose curve; as a rule, active = well fitted curve in the direction sought with a large enough effect; inconclusive = small, poorly fitted or top-dose-only effect, or another doubt; inactive = no such curve, though single readings can be large; an effect the other way counts as inactive or inconclusive.
# Tested on: Zika virus NS2B-NS3 protease
# Assay: Primary screen GU AMC qHTS for Zika virus inhibitors (AID 1347154); note: nearly all actives have a fitted effect of over 70% in size
# Conditions: Zika NS2B-NS3 unlinked protease, AMC fluorogenic substrate; series mostly up to 54.1 µM; activity change, negative = inhibition: at the top concentration
# Summary of the method: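 Unlinked Zika NS2B hydrophilic domain/NS3 protease domain noncovalent complex (25 nM final) in 10 mM Tris-HCl pH 8.0, 0.01% Tween 20, with AMC peptide substrate. Fluorescence (ex 340, em 450 nm) change over 15 min, room temperature; percent inhibition fitted to 4-parameter Hill equation.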
SMILES,"activity change, negative = inhibition",Potency
CC(=Nc1ccccc1N)c1c(C)cc(=O)n(O)c1O,-3.55%,
O=C(O)/C=C1\CCCc2ccccc2C1O (centres undefined),-1.57%,
CN(C)CCCCSC(=N)N,,inactive
CC(N)(COP(=O)(O)O)C(=O)O (centres undefined),13.2%,
O=C1NN(C(=O)Nc2ccc(Br)cc2)C(c2ccccc2)C1c1ccccc1 (centres undefined),-17.9%,
O=C(O)C(Cc1ccc2c(c1)oc1ccccc12)NCP(=O)(O)O (centres undefined),9.27%,
Cn1cnc2c(NC3CCCC3)ncnc21,3.57%,
CCCCn1c(=O)c2[nH]c(C34CC5CC(CC3C5)C4)nc2n(CCCO)c1=O,2.49%,
NC(CCC(=O)NCS(=O)(=O)O)C(=O)O (centres undefined),3.25%,
CSc1ccc([C@H]2CN3CCC[C@H]3c3ccccc32)cc1,2.24%,
CC(C)=CCC/C(C)=C/CC/C(C)=C/CC[C@]1(C)CCc2c(C)c(O)c(C)c(C)c2O1,0.636% [at 6.83 µM],
CCCCCCCC/C=C\CCCCCCCC(=O)OC[C@H](CO)OC(C)=O,16.8% [at 6.83 µM],
O=C(OCCN1CCCCC1)c1c[nH]c2ccccc12,,inactive
OCC(O)COc1cccc2ccccc12 (centres undefined),10.9%,

# Tested on: not listed separately
# Assay: qHTS to identify inhibitors of the type 1 interferon - major histocompatibility complex class I in skeletal muscle: primary screen against the NCATS Mechanism Interrogation Plate v5.0 (MIPE) Libary (AID 1347411);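 note: plate controls were vehicle for no effect and reference inhibitor for full effect; nearly all actives have a fitted effect of over 65% in size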
# Conditions: iHSKM cells + IFN-b, HiBiT-tagged MHC-I luminescence, 24 h; series mostly up to 45.8 µM; activity change, negative = inhibition: at the top concentration
# Summary of the method: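 Luminescence from CRISPR HiBit-tagged endogenous HLA-B in human myoblasts reported MHC class I level after 24 h of IFN-beta (4 ng/ml) plus compound. Compounds ran as 11-point 1:3 series, top 46 uM final.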
row,SMILES,"activity change, negative = inhibition [%]"
1,N#C/C(=C(/N)Sc1ccc(N)cc1)c1ccccc1C(F)(F)F,-23.1
2,Clc1ccc(-c2nc3sccn3c2/C=N/OCc2ccc(Cl)c(Cl)c2)cc1,-0.785
3,COc1ccc(S(=O)(=O)N(CCO)c2ccccc2CN(C)C/C=C/c2ccc(Cl)cc2)cc1,-24.1
4,CCCC[C@@H](C=O)NC(=O)[C@H](CC(C)C)NC(=O)OCc1ccccc1,70
5,COc1ccc2c(c1)CC[C@@H]1[C@@H]2CC[C@]2(C)[C@@H](NCCCCCCN3C(=O)C=CC3=O)CC[C@@H]12,-10.4

# Tested on: not listed separately
# Assay: Primary qHTS for small molecule stabilizers of the endoplasmic reticulum resident proteome: Secreted ER Calcium Modulated Protein (SERCaMP) assay (AID 1508630); note: % is set by controls: 0 for no effect and ±100 for the full control effect
# Conditions: SH-SY5Y GLuc-SERCaMP (Gaussia luciferase released on ER calcium loss) secretion, thapsigargin, luminescence; series mostly up to 38.4 µM; activity change, negative = inhibition: at the top concentration
# Summary of the method: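 The SH-SY5Y reporter protocol was run at 3 concentrations up to 38.3 uM (primary) or 11 concentrations (follow-up): 16 h compound, 100 nM thapsigargin for 4 h, then extracellular luciferase luminescence.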
SMILES,"activity change, negative = inhibition",Potency
CC(N)=NCc1cccc(CN)c1,-15% [at 76.3 µM],
O=C(O)c1cc(=O)c2ccc(Cl)cc2[nH]1,-26.9%,
N#C/C(=C(/N)Sc1ccc(N)cc1)c1ccccc1C(F)(F)F,-20.1%,
Clc1ccc(-c2nc3sccn3c2/C=N/OCc2ccc(Cl)c(Cl)c2)cc1,,inactive
NCCCCCCNS(=O)(=O)c1cccc2c(Cl)cccc12,,inactive
CCCn1c(=O)c2[nH]c(-c3ccc(OCC(=O)Nc4ccc(C#N)cc4)cc3)nc2n(CCC)c1=O,-3.24%,
C=C1C(=O)O[C@@H]2[C@H]3O[C@]3(C)CC/C=C(\C)CC[C@@H]12,215% [at 76.3 µM],
CCCC[C@@H](C=O)NC(=O)[C@H](CC(C)C)NC(=O)OCc1ccccc1,176%,
COc1ccc2c(c1)CC[C@@H]1[C@@H]2CC[C@]2(C)[C@@H](NCCCCCCN3C(=O)C=CC3=O)CC[C@@H]12,33.2%,
CN(C)CCCCSC(=N)N,-16.6%,
Cn1cnc2c(NC3CCCC3)ncnc21,7.52%,
NC(CCC(=O)NCS(=O)(=O)O)C(=O)O (centres undefined),-17%,
O=C(OCCN1CCCCC1)c1c[nH]c2ccccc12,29.5%,

# Tested on: not listed separately
# Assay: Primary qHTS for inhibitors of nuclear receptor binding SET domain protein 2 (NSD2) in an isogenic RCH-ACV NSD2 p.E1099K mutant (9B) (AID 1645876); note: nearly all actives have a fitted effect of over 70% in size; note: potency is the fitted concentration of half-maximal effect; for activity change, negative = viability loss: % is set by controls: 0 for no effect and ±100 for the full control effect
# Conditions: RCH-ACV NSD2 E1099K (9B) viability, CellTiter-Glo, 72 h; series mostly up to 44.9 µM; activity change, negative = viability loss: at the top concentration; outcome: at the top concentration
SMILES,"activity change, negative = viability loss [%]",Potency
Clc1ccc(-c2nc3sccn3c2/C=N/OCc2ccc(Cl)c(Cl)c2)cc1,7.28,
COc1ccc(S(=O)(=O)N(CCO)c2ccccc2CN(C)C/C=C/c2ccc(Cl)cc2)cc1,,7.42 µM (active)
C=C1C(=O)O[C@@H]2[C@H]3O[C@]3(C)CC/C=C(\C)CC[C@@H]12,,3.72 µM (active)
COc1ccc2c(c1)CC[C@@H]1[C@@H]2CC[C@]2(C)[C@@H](NCCCCCCN3C(=O)C=CC3=O)CC[C@@H]12,,13.2 µM (active)

# Tested on: not listed separately
# Assay: Primary qHTS for inhibitors of nuclear receptor binding SET domain protein 2 (NSD2) in an RCH-ACV wild type WT cells (2C) (AID 1645877); note: nearly all actives have a fitted effect of over 70% in size; note: potency is the fitted concentration of half-maximal effect; for activity change, negative = cell killing: % is set by controls: 0 for no effect and ±100 for the full control effect
# Conditions: RCH-ACV (leukaemia line) NSD2 WT (2C) viability, CellTiter-Glo, 72 h; series mostly up to 44.9 µM; activity change, negative = cell killing: at the top concentration; outcome: at the top concentration
SMILES,"activity change, negative = cell killing [%]",Potency
Clc1ccc(-c2nc3sccn3c2/C=N/OCc2ccc(Cl)c(Cl)c2)cc1,-3.1,
COc1ccc(S(=O)(=O)N(CCO)c2ccccc2CN(C)C/C=C/c2ccc(Cl)cc2)cc1,,8.33 µM (active)
C=C1C(=O)O[C@@H]2[C@H]3O[C@]3(C)CC/C=C(\C)CC[C@@H]12,,2.09 µM (active)
COc1ccc2c(c1)CC[C@@H]1[C@@H]2CC[C@]2(C)[C@@H](NCCCCCCN3C(=O)C=CC3=O)CC[C@@H]12,,5.25 µM (active)

# Target: Glutathione peroxidase 1 (Homo sapiens) (UniProt P07203)
# Sequence (P07203 whole entry, looked up): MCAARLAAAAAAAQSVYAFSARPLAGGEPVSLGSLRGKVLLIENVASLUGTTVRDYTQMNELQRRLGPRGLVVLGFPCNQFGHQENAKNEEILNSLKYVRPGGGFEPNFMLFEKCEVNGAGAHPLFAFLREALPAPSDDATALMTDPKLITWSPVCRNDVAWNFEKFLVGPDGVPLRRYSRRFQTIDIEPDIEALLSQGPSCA
# Assay: Primary qHTS Assay for Inhibitors of Recombinant Selenoprotein Glutathione Peroxidase 1 (GPX1) (AID 1845191); note: nearly all actives have a fitted effect of over 65% in size; for activity, negative = inhibition: % is set by controls: 0 for no effect and ±100 for the full control effect
# Conditions: recombinant GPX1, GR-coupled NADPH fluorescence, 15 min; series mostly up to 48.8 µM; activity, negative = inhibition: at the top concentration; outcome: at the top concentration
# Summary of the method: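 GPX1 10 nM, GR 100 nM, GSH 1 mM, NADPH 0.5 mM, CHP 0.5 mM (final). 30-min cpd preincubation, RT. Ex340/Em450 read t=0, t=15 min.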
SMILES,"activity, negative = inhibition [%]",Potency,outcome
N#C/C(=C(/N)Sc1ccc(N)cc1)c1ccccc1C(F)(F)F,-10.8,,
Clc1ccc(-c2nc3sccn3c2/C=N/OCc2ccc(Cl)c(Cl)c2)cc1,4.74,,
COc1ccc(S(=O)(=O)N(CCO)c2ccccc2CN(C)C/C=C/c2ccc(Cl)cc2)cc1,,inactive,
CCCC[C@@H](C=O)NC(=O)[C@H](CC(C)C)NC(=O)OCc1ccccc1,,,inactive
COc1ccc2c(c1)CC[C@@H]1[C@@H]2CC[C@]2(C)[C@@H](NCCCCCCN3C(=O)C=CC3=O)CC[C@@H]12,,,inactive

# Target: Phospholipid hydroperoxide glutathione peroxidase GPX4 (Homo sapiens) (UniProt P36969)
# Sequence (P36969 whole entry, looked up): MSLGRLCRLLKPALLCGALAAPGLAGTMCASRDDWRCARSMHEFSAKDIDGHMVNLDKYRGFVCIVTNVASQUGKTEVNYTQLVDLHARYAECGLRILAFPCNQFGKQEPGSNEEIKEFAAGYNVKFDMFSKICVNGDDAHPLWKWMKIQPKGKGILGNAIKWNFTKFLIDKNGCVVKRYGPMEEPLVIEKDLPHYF
# Assay: Primary qHTS Assay for Inhibitors of Recombinant Selenoprotein Glutathione Peroxidase 4 (GPX4) (AID 1845192); note: nearly all actives have a fitted effect of over 65% in size
# Conditions: recombinant GPX4, GR-coupled NADPH fluorescence, 15 min; series mostly up to 50 µM; activity change, negative = inhibition: at the top concentration
# Summary of the method: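 qHTS, GR-coupled: GPX4 200 nM + cpd 30 min RT → GSH 1 mM, NADPH 0.5 mM, GR 100 nM → CHP 0.5 mM start; fluor 340/450 at t0 and t15 min; no-enzyme wells as control.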
SMILES,"activity change, negative = inhibition [%]",outcome
N#C/C(=C(/N)Sc1ccc(N)cc1)c1ccccc1C(F)(F)F,-16.1,
Clc1ccc(-c2nc3sccn3c2/C=N/OCc2ccc(Cl)c(Cl)c2)cc1,-12.2,
COc1ccc(S(=O)(=O)N(CCO)c2ccccc2CN(C)C/C=C/c2ccc(Cl)cc2)cc1,-1.42,
CCCC[C@@H](C=O)NC(=O)[C@H](CC(C)C)NC(=O)OCc1ccccc1,,inactive

# Tested on: not listed separately
# Assay: qHTS drug screen for cell cycle checkpoint inhibitors in PARPi-resistant BRCA-mutant ovarian cancer cell lines. (AID 1963452; calls by dose curve)
# Conditions: PEO1/OlaR viability, CellTiter-Glo luminescence, 96 h; stronger effect = lower value
# Summary of the method: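 PEO1, PEO4 and PEO1/OlaR ovarian cancer cells, 600 per well, exposed 96 h at 37C to a dilution series. Viability read by CellTiter-Glo luminescence, normalized to DMSO and empty wells; activity summarized as Z-AUC.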
row,SMILES,Z-AUC
1,N#C/C(=C(/N)Sc1ccc(N)cc1)c1ccccc1C(F)(F)F,-0.578
2,Clc1ccc(-c2nc3sccn3c2/C=N/OCc2ccc(Cl)c(Cl)c2)cc1,1.14
3,COc1ccc(S(=O)(=O)N(CCO)c2ccccc2CN(C)C/C=C/c2ccc(Cl)cc2)cc1,-0.289
4,CCCC[C@@H](C=O)NC(=O)[C@H](CC(C)C)NC(=O)OCc1ccccc1,1.25
5,COc1ccc2c(c1)CC[C@@H]1[C@@H]2CC[C@]2(C)[C@@H](NCCCCCCN3C(=O)C=CC3=O)CC[C@@H]12,0.11
